In all, about 30,000 compounds went through this assay and about 240 (0.8%) were called active.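 How the source made its calls: active means at 10 µM dose, at least 30% inhibition, measured as corrected fluorescence normalized to stimulator and neutral control wells; inactive means the rest.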 The full list was thinned out, with actives kept by preference.

The inhibition is the change of the read-out against control, counted positive when it falls.

In this assay the target is Protein artemis (Homo sapiens) (UniProt Q96SD1). Kind of assay: Artemis endonuclease inhibitors, primary screen, biochemical, fluorescence intensity, FAM/BHQ-1 hairpin substrate (AID 686954). Particulars: recombinant Artemis, quenched FAM hairpin cleavage fluorescence; at 10 µM; stronger effect = higher value.
Chain of Protein artemis (Homo sapiens) (Q96SD1 whole entry, looked up): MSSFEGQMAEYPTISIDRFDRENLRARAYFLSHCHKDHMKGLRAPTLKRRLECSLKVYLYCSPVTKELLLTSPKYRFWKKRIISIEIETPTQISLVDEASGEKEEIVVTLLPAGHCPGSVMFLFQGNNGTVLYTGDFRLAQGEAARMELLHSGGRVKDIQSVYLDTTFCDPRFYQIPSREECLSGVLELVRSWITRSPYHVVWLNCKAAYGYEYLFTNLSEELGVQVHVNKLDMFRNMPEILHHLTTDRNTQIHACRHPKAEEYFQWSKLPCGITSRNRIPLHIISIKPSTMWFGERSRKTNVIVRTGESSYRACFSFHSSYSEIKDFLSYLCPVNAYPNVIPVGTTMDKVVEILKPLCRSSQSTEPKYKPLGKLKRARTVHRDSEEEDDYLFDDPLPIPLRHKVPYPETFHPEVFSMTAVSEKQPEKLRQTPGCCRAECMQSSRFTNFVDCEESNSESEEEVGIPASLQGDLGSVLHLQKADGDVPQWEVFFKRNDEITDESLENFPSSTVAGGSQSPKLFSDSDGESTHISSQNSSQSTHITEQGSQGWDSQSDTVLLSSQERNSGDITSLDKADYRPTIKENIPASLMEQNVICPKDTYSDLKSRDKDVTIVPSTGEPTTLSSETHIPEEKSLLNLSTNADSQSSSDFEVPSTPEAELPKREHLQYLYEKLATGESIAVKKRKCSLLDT
In the case of `CC(=O)Oc1ccc(NC(=O)CCC2CCCCC2)c(C(=O)O)c1`, the inhibition is -1.44% (inactive).
On to `CCOc1cc(C(=S)N2CCOCC2)ccc1O`, for which the inhibition is 44.1% (active).
The same measure for `c1ccc(Nc2nc(-c3ccncc3)cs2)nc1`: -4.36% (inactive); for `COc1ccccc1NC(=O)CSc1nnc(C)n1CC1CCCO1` (stereo not drawn): 2.59% (inactive).
`Cc1cccc(-n2cnc(C(=O)Nc3cccnc3)c2)n1`: the inhibition was 9.43% (inactive).
To `COCCCn1c(SCC(=O)Nc2ccccc2)nnc1-c1ccncc1` belongs -5.35% (inactive); to `Cn1c(CO)cnc1SCc1ccccc1`, -0.47% (inactive); to `COc1ccc(OC)c(Nc2nc(-c3ccc(O)c(O)c3)cs2)c1`, 42.1% (active).
Regarding `CC(C)Oc1ccc(C(=O)NC(C)(C)CO)cc1`, the inhibition was 1.84% (inactive).
Regarding `COc1ccc(-c2nc3ccccc3n2CCC(C)C)cc1OC`, the inhibition was 7.4% (inactive).
On to `CCOC(=O)C1CCc2nc3ccccc3c(=O)n21` (stereo not drawn), for which the inhibition is -9.86% (inactive).
Take `Cc1nn(Cc2ccccc2Cl)c(C)c1NC(=O)Cn1nc([N+](=O)[O-])c(Cl)c1C`: the inhibition was 1.31% (inactive).
To `COc1ccc(/C(O)=C2/C(=O)C(=O)N(CC3CCCO3)C2c2ccc(OC)c(OC)c2)cc1` (stereo not drawn) belongs -5.65% (inactive); to `Cc1cccc(NC(=S)Nc2ccc(Br)cc2)c1`, -9.18% (inactive).
As to `O=C(COc1cc(Cl)c(Cl)cc1Cl)NC(=O)NC1CCCC1`, the inhibition is 5.4% (inactive).
Consider `Cc1ccc(NC(=S)NC(=O)c2ccc(-c3ccccc3)cc2)c(C)c1`, for which the inhibition is 8.05% (inactive).
Turning to `Cc1ccc(Cn2c(NC(=O)c3ccco3)nc3ccccc32)cc1`, the inhibition was 0.73% (inactive).
As for `COCCNCCOCCOc1cccc(OC)c1`, the inhibition is -0.71% (inactive).
As for `CCSc1nnc(NC(=O)Cc2ccccc2OC)s1`, the inhibition was 2.36% (inactive).
Regarding `CCOc1c(Cl)cc(/C=N/O)cc1OC`, the inhibition is -3.96% (inactive).
As to `CCOC(=O)C1=NNC2(c3ccc(Cl)cc3)C(=O)N(c3cc(C)cc(C)c3)C(=O)C12` (stereo not drawn), the inhibition is 1.03% (inactive).
On to `CCN(CC)c1nc(-c2ccccc2)cc(C(F)(F)F)c1C#N`, for which the inhibition is -3.86% (inactive).
For `COc1ccc(C(=O)Nc2ccccc2C(=O)N/N=C/c2ccc(O)c(OC)c2)cc1`, the inhibition was 3.38% (inactive).
As for `CCOC(=O)c1nc(N)sc1C(=O)OCC`, the inhibition was -6.13% (inactive).
Consider `Cc1cc(N2C(=O)C(=O)/C(=C(/O)c3ccc(Cl)cc3)C2c2cccc(Br)c2)no1` (stereo not drawn), for which the inhibition is 40% (active).
On to `CC(=O)NNc1cc(=O)c2c(=O)n(C)c(=O)n(C)c2[nH]1`, for which the inhibition is 1.01% (inactive).
To `CCCc1ccc(OCc2ccc(C(=O)N/N=C/c3cccc([N+](=O)[O-])c3)o2)c(OC)c1` belongs -9.45% (inactive); to `CCOCC(=O)Nc1cc(OC)c(Cl)cc1OC`, -5.52% (inactive).
As for `O=C(Nc1nnc(SCc2ccccc2)s1)c1ccco1`, the inhibition is 12.4% (inactive).
With `Cc1ccc(C2NC(=S)NC3=C2N2CCC3CC2)cc1` (stereo not drawn), the inhibition is -3.09% (inactive).
For `COC(=O)c1sccc1-n1cccc1C(=O)C(=O)N1CCCCC1`, the inhibition was -4.39% (inactive).
`O=C(N/N=C/c1ccsc1)c1cc(O)cc(O)c1`: the inhibition was 10.2% (inactive).
The same measure for `COCCNc1nc(-n2nc(C)cc2C)nc2sc3c(c12)CCCC3`: 52.7% (active).
Take `CSC1=N/C(=C\C=C\c2cccs2)C(=O)S1`: the inhibition is 4.46% (inactive).
As to `CCOc1cccc(C(=O)Nc2cnn(Cc3ccccc3)c2)c1`, the inhibition was 0.76% (inactive).
The same measure for `Cc1ccc(-n2c(C)cc(/C=N/Nc3ccc([N+](=O)[O-])cn3)c2C)c(C)c1`: 14.4% (inactive); for `CC(=O)Cc1nsc(NC(=O)c2ccc(COc3ccc(C)cc3)o2)n1`: -5.26% (inactive); for `Cc1nnc(SCc2nc3ccccc3nc2C)s1`: -10.2% (inactive).
Regarding `Cc1ccc(C(=O)OC2=CC(=O)CC(C)(C)C2)cc1`, the inhibition is -0.31% (inactive).
`O=S(=O)(c1cccc2nonc12)N1CCN(c2cccc(Cl)c2)CC1`: the inhibition was -9.46% (inactive).
Regarding `CCN(CC)CCN1C(=O)C(=O)/C(=C(/O)c2ccccc2)C1c1ccccc1F` (stereo not drawn), the inhibition was 3.66% (inactive).
Regarding `C=CCn1c(N)cc(=O)nc1SCC(=O)Nc1cccc2ccccc12`, the inhibition is -2.38% (inactive).
With `Nc1c(-c2ccc(F)cc2)cnn1C1CCS(=O)(=O)C1` (stereo not drawn), the inhibition is -12.3% (inactive).
The same measure for `O=C(Nc1ccc(-n2ccnc2P(=O)(O)c2ccccc2)cc1)c1ccccc1Br`: 4.42% (inactive); for `CCCC(C)n1[nH]c(=O)c2c(C)cc(C)nc21` (stereo not drawn): 0.53% (inactive).
The same measure for `Cc1ccc(C(=O)Nc2c(C#N)c(C)c(C)n2Cc2ccccc2)cc1`: -5.83% (inactive); for `CCC1(C)Cc2c(sc3nc(SC)nc(N)c23)CO1` (stereo not drawn): -3.48% (inactive).
The same measure for `CC(=O)Oc1ccc(C)cc1N1C(=O)c2ccc(C(=O)O)cc2C1=O`: 0.06% (inactive); for `COc1cccc(/C=N\Nc2nncc(-c3ccccc3)n2)c1`: 2.99% (inactive).
With `COc1ccc(-c2nn(-c3ccccc3)cc2C(=O)Nc2nccs2)cc1OC`, the inhibition is 27.5% (inactive).
With `CC(C)(C)Cc1nnc(NC(=O)c2cc(-c3ccccc3)nc3ccccc23)s1`, the inhibition was 13.6% (inactive).
Take `Clc1cccc(-c2nc3nc4ccccc4nc3n2Cc2ccco2)c1`: the inhibition is 27% (inactive).
Take `COc1cccc(CNc2nc3nc4c(c(=O)n3[nH]2)CCC4)c1`: the inhibition is -6.09% (inactive).
With `CCCn1c(C)cc(C(=O)COC(=O)c2c(C)nn(-c3ccccc3)c2C)c1C`, the inhibition was 10.5% (inactive).
`CC(C)C(c1nnnn1CCc1ccccc1)N1CCN(C(=O)c2ccco2)CC1` (stereo not drawn): the inhibition is -0.73% (inactive).
`CC(C)OC(=O)c1cc(NC(=O)C2C3CCC(O3)C2C(=O)O)cc(C(=O)OC(C)C)c1` (stereo not drawn): the inhibition was -5.25% (inactive).
To `Cc1cc(C)c2c(-n3cccc3)c(NC(=O)OCc3ccccc3)sc2n1` belongs 0.14% (inactive); to `COC(=O)C(C(=O)Nc1cccc(C)n1)C1CCCCCC1` (stereo not drawn), -2.41% (inactive).
The same measure for `O=c1c2ccccc2c(-c2ccc(F)cc2)nn1-c1ccc(C(F)(F)F)cc1`: 5.92% (inactive); for `CC1(C)Cc2ccccc2-c2nnc(-c3cccc(O)c3)n21`: -6.85% (inactive).
To `COc1ccc(CC(=O)Nc2nc3n(n2)C(c2ccccc2)CC(=O)N3)cc1OC` (stereo not drawn) belongs -12.5% (inactive).
`CCC1(CC)NC(=O)N(CC(=O)OCC(=O)Nc2ccc(C(F)(F)F)cc2)C1=O`: the inhibition was 8.68% (inactive).
As for `COC(=O)/C=C/C(=O)NCc1ccco1`, the inhibition was 25.1% (inactive).
In the case of `COc1ccc(C2C(C(C)=O)=C(O)C(=O)N2c2nccs2)cc1` (stereo not drawn), the inhibition is -6.55% (inactive).
Take `CCCCOC(=O)Nc1sc2nc(C)cc(C)c2c1-n1cccc1`: the inhibition was 6.76% (inactive).
Take `O=C(/C=C/c1ccccc1)c1ccoc1`: the inhibition was -1.46% (inactive).
The same measure for `Cc1sc(NC(=O)C2C3CCC(O3)C2C(=O)O)c(C(=O)OC(C)C)c1-c1ccc(Cl)cc1` (stereo not drawn): 34% (active); for `Cc1nnc(NC(=O)CCCOc2ccccc2)s1`: -2.98% (inactive); for `C=CCn1c(SCC(=O)c2c(N)n(C)c(=O)n(C)c2=O)nc2sc(CC)cc2c1=O`: 9.01% (inactive).
Take `COC(=O)C1=C(Nc2ccc(OC)cc2)C=C(C)C(C(=O)OC)C1c1ccc(C)cc1` (stereo not drawn): the inhibition was -2.07% (inactive).
For the molecule `Cc1cccc(N2CCN(C(c3ccc(N(C)C)cc3)c3nnnn3C(C)(C)C)CC2)c1C` (stereo not drawn), the inhibition was 4.46% (inactive).
As for `Cc1c(Cl)c([N+](=O)[O-])nn1Cc1ccc(C(=O)N/N=C\c2cc(Cl)ccc2O)o1`, the inhibition is 31% (active).
To `Cc1ccc(NC(=O)Nc2ccc3oc(C)nc3c2)cc1` belongs 4.51% (inactive).
To `COc1ccc(-c2c(C(C)=O)c(C)nc3sc4c(=O)n(-c5ccc(C)cc5)nnc4c23)cc1` belongs 11.3% (inactive); to `Cc1cc2c(cc1C)N(C(=O)CN1C(=O)c3ccccc3C1=O)C(C)(C)c1ssc(=S)c1-2`, 2.13% (inactive); to `NC(=O)C1CCN(C(=O)c2ccc(C(F)(F)F)cc2)CC1`, -5.95% (inactive).
Turning to `COc1ccc(-c2cc(C(=O)n3cnc4ccccc43)c3ccccc3n2)cc1`, the inhibition was 0.93% (inactive).
The same measure for `CCN(Cc1ccncc1)C(=O)c1cccc(S(=O)(=O)N2CCOCC2)c1`: -1.99% (inactive).
As for `Cc1ccccc1NC(=S)Nc1cccc([N+](=O)[O-])c1`, the inhibition is 2.56% (inactive).
Turning to `CCC(=O)NNc1cc(=O)c2c(=O)n(C)c(=O)n(C)c2[nH]1`, the inhibition is 0.17% (inactive).
Regarding `N#CCCn1cnc2ccccc21`, the inhibition was 0.47% (inactive).
As to `CCCc1nc2sc3c(c2c(=O)n1NC(=O)CCCl)CCCC3`, the inhibition was -7.23% (inactive).
To `CCN1CCN(C(=O)/C=C\C(=O)O)CC1` belongs 0.01% (inactive); to `COc1ccc(CN2CCn3ncc(C(=O)Nc4ccc(Cl)cc4Cl)c3C2=O)cc1`, -5.33% (inactive).
As to `O=C(Cc1ccc(S(=O)(=O)N2CCCC2)s1)NC1CCCCCC1`, the inhibition is 0.64% (inactive).
For `CCOC(=O)N1CCN(C(=O)CN(C2CCCCC2)S(C)(=O)=O)CC1`, the inhibition is -1.82% (inactive).
The same measure for `CC(=O)N/C(=C/c1ccc(Cl)cc1)C(=O)NCCc1c[nH]c2ccccc12`: -1.86% (inactive); for `Cc1ccc(/C=N/NC(=O)C(NC(=O)c2ccccc2)c2n[nH]c(=O)c3ccccc23)cc1` (stereo not drawn): 10.5% (inactive).

For the origin of these results see PubChem BioAssay AID686954 (Sanford-Burnham Center for Chemical Genomics, 2013).
